# Source: PubChem BioAssay (Tox21)
# Where “and” joins values, the source holds several entries; their conditions need not be identical. Equal entries are not always repeated. Inconclusive results are not listed. Where a call stands in place of a potency, no number is given. Some structures have more than one record in an assay (separate samples or runs), and their calls can disagree. Calls of active or inactive are those of the source. Calls come from the whole dose curve; as a rule, active = well fitted curve in the direction sought with a large enough effect in the repeat runs; inconclusive = weak or mixed curves; inactive = no such curve, though single readings can be large; an effect the other way counts as inactive or inconclusive.
# Legend:
# [1] = Human pregnane X receptor (PXR) small molecule agonists, qHTS cell viability counter screen (AID 1346977); details: PXR-Luc HepG2 viability, CellTiter-Fluor, 24 h; series mostly up to 92.4 µM; note: nearly all actives have a fitted effect of over 50% in size; note: potency is the fitted concentration of half-maximal effect
# In short: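 Viability counter screen: CellTiter-Fluor signal in PXR-Luc HepG2 cells, 24hr compound exposure, 37C, 5% CO2.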
# [2] = Caspase-3/7 induction in HepG2 cells by small molecules, qHTS assay (AID 1346978); details: HepG2 caspase-3/7 activation, Caspase-Glo luminescence, 17 h; series mostly up to 92.4 µM; note: nearly all actives have a fitted effect of over 15% in size; note: potency is the fitted concentration of half-maximal effect
# In short: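 Wild-type HepG2 cells (2,000/well) were settled 5 h at 37 C, 5% CO2, then exposed to compounds in DMSO for 17 h. Caspase-3/7 activity was read by luminescence 30 min after adding Caspase-Glo 3/7 reagent at room temperature.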
# [3] = Caspase-3/7 induction in CHO-K1 cells by small molecules, qHTS cell viability counter screen (AID 1346979); details: CellTiter-Fluor fluorescence, 17 h; series mostly up to 92.4 µM; note: nearly all actives have a fitted effect of over 35% in size; note: potency is the fitted concentration of half-maximal effect
# In short: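 Viability readout by fluorescence (CellTiter-Fluor) on wild-type CHO-K1 cells exposed for 16hr at 37C and 5% CO2 to compounds delivered in DMSO; reagent incubated 1hr before reading.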
# [4] = Caspase-3/7 induction in CHO-K1 cells by small molecules, qHTS assay (AID 1346980); details: CHO-K1 caspase-3/7 induction, Caspase-Glo luminescence, 17 h; series mostly up to 92.4 µM; note: nearly all actives have a fitted effect of over 15% in size; note: potency is the fitted concentration of half-maximal effect
# In short: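 Wild-type cells were seeded at 1,500 per well and settled 5 hr at 37 C, 5% CO2, then exposed to DMSO-dissolved compounds for 17 hr. Caspase-Glo 3/7 reagent was added, and luminescence was read after 30min at room temperature.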
# [5] = biological target: Nuclear receptor subfamily 1 group I member 2 (Homo sapiens) (UniProt O75469); assay: Human pregnane X receptor (PXR) small molecule agonists, qHTS assay (AID 1346982); details: PXR-Luc HepG2, CYP3A4 luciferase reporter, 24 h; series mostly up to 92.4 µM; note: nearly all actives have a fitted effect of over 35% in size; note: potency is the fitted concentration of half-maximal effect
# In short: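 Cells: HepG2 stably carrying PXR-Luc. Medium held 5% charcoal-stripped FBS. Compounds in DMSO added after 5 hr plating, incubated 24 hr, then luminescence quantified with ONE-Glo.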
# [6] = biological target: Cytochrome P450 2C19 (Homo sapiens) (UniProt P33261); assay: Cytochrome P450 Family 2 Subfamily C Member 19 (CYP2C19) small molecule antagonists: luciferase reporter qHTS assay (AID 1671197); details: P450-Glo CYP2C19 enzyme, luciferin luminescence, 1 h; series mostly up to 115 µM; note: nearly all actives have a fitted effect of over 65% in size; note: potency is the fitted concentration of half-maximal effect
# In short: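 Luminescent readout of CYP2C19 activity: luciferin product detected 20 min after adding detection reagent. Before that, compound and enzyme-substrate mix preincubated 10 min at room temperature; NADPH-regenerating system started a 1 h, 37C reaction. Ketoconazole as positive control.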
# [7] = biological target: Cytochrome P450 2C9 (Homo sapiens) (UniProt P11712); assay: Cytochrome P450 Family 2 Subfamily C Member 9 (CYP2C9) small molecule antagonists: luciferase reporter qHTS assay (AID 1671198); details: P450-Glo CYP2C9 enzyme assay, luciferin luminescence; series mostly up to 115 µM; note: nearly all actives have a fitted effect of over 50% in size; note: potency is the fitted concentration of half-maximal effect
# In short: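 CYP2C9 activity was measured with a P450-Glo proluciferin substrate. Enzyme–substrate mix was held with compound for 10 min at room temperature, then NADPH regeneration solution was added for 1 h at 37C. Luciferin product was read as luminescence.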
# [8] = biological target: Cytochrome P450 1A2 (Homo sapiens) (UniProt P05177); assay: Cytochrome P450 Family 1 Subfamily A Member 2 (CYP1A2) small molecule antagonists: luciferase reporter qHTS assay (AID 1671199); details: P450-Glo CYP1A2 enzyme, luciferin luminescence, 1 h; series mostly up to 115 µM; note: nearly all actives have a fitted effect of over 50% in size; note: potency is the fitted concentration of half-maximal effect
# In short: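 Compounds were incubated with CYP1A2 and a luminogenic proluciferin substrate for 10 min at room temperature before the reaction was started with NADPH regeneration solution. After 1 h, detection reagent was added and light output, proportional to CYP activity, was recorded.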
# [9] = biological target: Voltage-gated inwardly rectifying potassium channel KCNH2 (Homo sapiens) (UniProt Q12809); assay: Human Ether-a-go-go-Related Gene (hERG) channel small molecule antagonists: fluorescence cell-based qHTS assay (AID 1671200); details: hERG-U2OS cells, FluxOR thallium flux fluorescence; series mostly up to 76.8 µM; note: nearly all actives have a fitted effect of over 50% in size; note: potency is the fitted concentration of half-maximal effect;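 for activity change, negative = inhibition: hERG-expressing U2OS cells given a thallium stimulus after FluxOR II dye loading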
# In short: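 Thallium served as the potassium surrogate; its influx into dye-loaded U2OS cells carrying the channel was measured by fluorescence over 2 min.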
# [10] = Caspase-3/7 induction in HepG2 cells by small molecules, qHTS cell viability counter screen (AID 1346981); details: CellTiter-Fluor fluorescence, 17 h; series mostly up to 92.4 µM; note: nearly all actives have a fitted effect of over 30% in size; note: potency is the fitted concentration of half-maximal effect
# In short: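 Cell viability is measured as a cytotoxicity counter screen alongside the Caspase-Glo 3/7 readout in identical wells. Wild-type HepG2 cells are treated with test compounds for 16 hr at 37 C before CellTiter-Fluor addition and a 1-hr incubation.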
# [11] = biological target: Nuclear receptor subfamily 1 group I member 2 (Rattus norvegicus) (UniProt Q9R1A7); assay: Rat pregnane X receptor (rPXR) activation by small molecules, qHTS assay (AID 1346983); details: rPXR luciferase reporter cells, One-Glo luminescence, 24 h; max activation: stronger effect = higher value; note: nearly all actives have a fitted effect of over 20% in size; note: potency is the fitted concentration of half-maximal effect
# In short: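 Cell-based rPXR luciferase reporter assay, 2,000 cells per well, rested 5hr at 37 C before compound addition in DMSO, then 24 hr at 37 C. One-Glo reagent was added and luminescence read after 30 min at room temperature.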
# [12] = biological target: Nuclear receptor subfamily 1 group I member 2 (Homo sapiens) (UniProt O75469); assay: Human pregnane X receptor (PXR) activation by small molecules, qHTS assay (AID 1346985); details: DPX-2 HepG2 CYP3A4-luciferase, 24 h; series mostly up to 38.3 µM; note: nearly all actives have a fitted effect of over 40% in size
# In short: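 DPX-2 cells (HepG2 co-transfected with a PXR response element and a CYP3A4-promoter luciferase construct) were seeded at 2,000 per well, rested 5 hr at 37C, then exposed to DMSO-dissolved compounds for 24 hr. Activation was read as luciferase luminescence.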
# [13] = biological target: Cytochrome P450 2D6 (Homo sapiens) (UniProt P10635); assay: Cytochrome P450 Family 2 Subfamily D Member 6 (CYP2D6) small molecule antagonists: luciferase reporter qHTS assay (AID 1671196); details: P450-Glo CYP2D6 enzyme assay, luciferin luminescence, 1 h; series mostly up to 115 µM; note: nearly all actives have a fitted effect of over 50% in size; note: potency is the fitted concentration of half-maximal effect
# In short: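 Enzyme and proluciferin substrate were first combined with test chemical for 10 min at room temperature. Adding NADPH regeneration solution started a 1 h reaction, stopped with luciferin detection reagent and read by luminescence 20 min later.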
# [14] = biological target: Cytochrome P450 3A4 (Homo sapiens) (UniProt P08684); assay: Cytochrome P450 Family 3 Subfamily A Member 4 (CYP3A4) small molecule antagonists: luciferase reporter qHTS assay (AID 1671201); details: P450-Glo CYP3A4 enzyme, luciferin luminescence, 1 h; series mostly up to 115 µM; note: nearly all actives have a fitted effect of over 50% in size
# In short: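 Relative luminescence units after 20 min with luciferin detection reagent served as read-out. Beforehand, CYP3A4 turned over a proluciferin substrate for 1 h at room temperature with NADPH regeneration, following 10 min compound preincubation.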
# [15] = biological target: Nuclear receptor subfamily 1 group I member 2 (Homo sapiens) (UniProt O75469); assay: CYP3A4 induction through human pregnane X receptor (PXR) by small molecules, qHTS assay (AID 1346984); details: DPX-2 HepG2 PXR, CYP3A4-luciferin luminescence, 24 h; series mostly up to 46.1 µM; note: nearly all actives have a fitted effect of over 40% in size
# In short: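 Quantitative HTS in DPX-2 cells, i.e. HepG2 transfected with PXR response element and CYP3A4-promoter luciferase. Compounds in DMSO incubated 24hr at 37C; then P450-Glo CYP3A4 substrate, 3uM final, 3hr; One-Glo luminescence.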
# Sequence of Cytochrome P450 2C19 (Homo sapiens) (P33261 whole entry, looked up): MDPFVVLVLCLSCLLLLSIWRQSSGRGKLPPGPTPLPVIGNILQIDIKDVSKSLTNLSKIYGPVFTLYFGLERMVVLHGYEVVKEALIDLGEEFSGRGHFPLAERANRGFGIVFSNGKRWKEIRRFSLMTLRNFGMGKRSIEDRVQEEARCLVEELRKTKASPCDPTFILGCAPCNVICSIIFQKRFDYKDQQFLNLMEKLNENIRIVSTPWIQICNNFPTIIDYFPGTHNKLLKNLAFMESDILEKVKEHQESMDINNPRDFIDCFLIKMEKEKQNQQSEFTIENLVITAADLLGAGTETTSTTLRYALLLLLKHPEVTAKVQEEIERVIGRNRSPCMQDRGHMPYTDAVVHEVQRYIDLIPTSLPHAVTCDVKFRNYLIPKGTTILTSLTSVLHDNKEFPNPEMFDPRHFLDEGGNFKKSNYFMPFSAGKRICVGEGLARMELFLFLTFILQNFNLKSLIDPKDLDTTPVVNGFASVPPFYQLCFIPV
# Sequence of Cytochrome P450 3A4 (Homo sapiens) (P08684 whole entry, looked up): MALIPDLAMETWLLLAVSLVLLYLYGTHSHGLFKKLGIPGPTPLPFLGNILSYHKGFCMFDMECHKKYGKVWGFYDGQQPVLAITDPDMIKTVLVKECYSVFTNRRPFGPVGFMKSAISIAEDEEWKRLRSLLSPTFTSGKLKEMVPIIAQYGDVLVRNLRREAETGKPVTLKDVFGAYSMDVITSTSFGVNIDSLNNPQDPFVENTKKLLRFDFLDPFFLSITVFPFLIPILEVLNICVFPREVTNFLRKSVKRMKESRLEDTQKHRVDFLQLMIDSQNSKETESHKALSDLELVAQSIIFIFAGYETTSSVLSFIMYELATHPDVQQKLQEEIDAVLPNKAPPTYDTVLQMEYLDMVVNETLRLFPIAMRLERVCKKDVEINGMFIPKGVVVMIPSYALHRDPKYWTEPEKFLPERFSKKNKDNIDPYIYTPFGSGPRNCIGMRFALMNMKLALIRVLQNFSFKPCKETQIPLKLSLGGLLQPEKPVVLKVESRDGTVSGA
# Sequence of Cytochrome P450 1A2 (Homo sapiens) (P05177 whole entry, looked up): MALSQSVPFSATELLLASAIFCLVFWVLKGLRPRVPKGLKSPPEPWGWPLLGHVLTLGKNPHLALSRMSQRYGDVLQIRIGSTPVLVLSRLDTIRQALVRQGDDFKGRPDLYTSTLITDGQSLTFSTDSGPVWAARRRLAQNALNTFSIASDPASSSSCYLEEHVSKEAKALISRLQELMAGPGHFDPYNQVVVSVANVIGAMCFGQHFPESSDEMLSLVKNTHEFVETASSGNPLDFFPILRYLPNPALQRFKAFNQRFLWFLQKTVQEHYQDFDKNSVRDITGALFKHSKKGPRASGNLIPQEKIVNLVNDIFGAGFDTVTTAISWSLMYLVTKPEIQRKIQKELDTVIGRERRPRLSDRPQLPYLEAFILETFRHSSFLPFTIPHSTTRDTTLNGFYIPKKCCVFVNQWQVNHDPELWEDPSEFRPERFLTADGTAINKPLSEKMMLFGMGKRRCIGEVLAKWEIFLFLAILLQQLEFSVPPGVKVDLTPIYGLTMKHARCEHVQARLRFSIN
# Sequence of Cytochrome P450 2D6 (Homo sapiens) (P10635 whole entry, looked up): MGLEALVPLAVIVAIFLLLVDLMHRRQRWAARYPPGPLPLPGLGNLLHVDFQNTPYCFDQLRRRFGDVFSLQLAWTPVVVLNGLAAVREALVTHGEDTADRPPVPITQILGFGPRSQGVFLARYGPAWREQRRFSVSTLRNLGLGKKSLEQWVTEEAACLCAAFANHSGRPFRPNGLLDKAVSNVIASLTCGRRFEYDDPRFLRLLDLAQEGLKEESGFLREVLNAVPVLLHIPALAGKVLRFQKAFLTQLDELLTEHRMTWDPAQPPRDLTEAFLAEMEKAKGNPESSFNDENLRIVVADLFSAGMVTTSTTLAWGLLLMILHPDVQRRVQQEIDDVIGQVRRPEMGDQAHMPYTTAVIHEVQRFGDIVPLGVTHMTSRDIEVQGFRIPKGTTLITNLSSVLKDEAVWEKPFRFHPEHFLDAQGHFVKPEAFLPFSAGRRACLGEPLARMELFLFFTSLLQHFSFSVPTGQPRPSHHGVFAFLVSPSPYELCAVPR
# Sequence of Nuclear receptor subfamily 1 group I member 2 (Homo sapiens) (O75469 whole entry, looked up): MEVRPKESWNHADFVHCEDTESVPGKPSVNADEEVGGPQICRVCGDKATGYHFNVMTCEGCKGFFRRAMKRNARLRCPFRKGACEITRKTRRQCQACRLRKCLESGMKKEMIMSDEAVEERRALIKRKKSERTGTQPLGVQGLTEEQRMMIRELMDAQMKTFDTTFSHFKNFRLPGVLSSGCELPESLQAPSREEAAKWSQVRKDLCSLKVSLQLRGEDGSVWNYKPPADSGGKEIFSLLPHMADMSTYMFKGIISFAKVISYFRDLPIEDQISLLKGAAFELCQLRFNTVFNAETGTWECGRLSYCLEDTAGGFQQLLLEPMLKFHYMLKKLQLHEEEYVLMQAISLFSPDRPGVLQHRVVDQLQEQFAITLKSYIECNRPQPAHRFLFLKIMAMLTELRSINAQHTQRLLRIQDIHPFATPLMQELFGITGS
# Sequence of Nuclear receptor subfamily 1 group I member 2 (Rattus norvegicus) (Q9R1A7 whole entry, looked up): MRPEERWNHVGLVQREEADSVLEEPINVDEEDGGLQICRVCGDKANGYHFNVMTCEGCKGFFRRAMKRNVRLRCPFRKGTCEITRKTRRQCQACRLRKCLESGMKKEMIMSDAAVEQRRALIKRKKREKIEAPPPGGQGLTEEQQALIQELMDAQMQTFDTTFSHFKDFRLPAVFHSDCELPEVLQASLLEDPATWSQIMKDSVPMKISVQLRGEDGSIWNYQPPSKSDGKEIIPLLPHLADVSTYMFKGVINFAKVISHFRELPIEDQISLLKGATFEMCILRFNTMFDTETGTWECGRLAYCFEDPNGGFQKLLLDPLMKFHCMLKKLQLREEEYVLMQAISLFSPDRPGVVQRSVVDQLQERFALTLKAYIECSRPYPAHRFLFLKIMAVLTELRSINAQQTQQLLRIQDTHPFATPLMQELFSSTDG
# Sequence of Cytochrome P450 2C9 (Homo sapiens) (P11712 whole entry, looked up): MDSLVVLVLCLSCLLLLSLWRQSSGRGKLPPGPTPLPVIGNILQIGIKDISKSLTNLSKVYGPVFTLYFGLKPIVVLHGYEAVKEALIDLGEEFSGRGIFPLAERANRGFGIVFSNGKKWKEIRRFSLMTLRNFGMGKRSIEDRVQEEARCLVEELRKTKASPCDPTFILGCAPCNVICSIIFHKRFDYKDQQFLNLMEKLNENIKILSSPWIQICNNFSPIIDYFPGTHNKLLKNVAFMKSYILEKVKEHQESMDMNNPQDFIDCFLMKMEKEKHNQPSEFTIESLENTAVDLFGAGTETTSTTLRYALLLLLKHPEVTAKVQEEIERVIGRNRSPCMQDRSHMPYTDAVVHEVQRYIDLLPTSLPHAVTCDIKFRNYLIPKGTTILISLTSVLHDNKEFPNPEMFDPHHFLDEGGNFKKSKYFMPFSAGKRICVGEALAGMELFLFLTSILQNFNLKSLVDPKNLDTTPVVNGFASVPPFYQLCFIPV
# Sequence of Voltage-gated inwardly rectifying potassium channel KCNH2 (Homo sapiens) (Q12809 whole entry, looked up): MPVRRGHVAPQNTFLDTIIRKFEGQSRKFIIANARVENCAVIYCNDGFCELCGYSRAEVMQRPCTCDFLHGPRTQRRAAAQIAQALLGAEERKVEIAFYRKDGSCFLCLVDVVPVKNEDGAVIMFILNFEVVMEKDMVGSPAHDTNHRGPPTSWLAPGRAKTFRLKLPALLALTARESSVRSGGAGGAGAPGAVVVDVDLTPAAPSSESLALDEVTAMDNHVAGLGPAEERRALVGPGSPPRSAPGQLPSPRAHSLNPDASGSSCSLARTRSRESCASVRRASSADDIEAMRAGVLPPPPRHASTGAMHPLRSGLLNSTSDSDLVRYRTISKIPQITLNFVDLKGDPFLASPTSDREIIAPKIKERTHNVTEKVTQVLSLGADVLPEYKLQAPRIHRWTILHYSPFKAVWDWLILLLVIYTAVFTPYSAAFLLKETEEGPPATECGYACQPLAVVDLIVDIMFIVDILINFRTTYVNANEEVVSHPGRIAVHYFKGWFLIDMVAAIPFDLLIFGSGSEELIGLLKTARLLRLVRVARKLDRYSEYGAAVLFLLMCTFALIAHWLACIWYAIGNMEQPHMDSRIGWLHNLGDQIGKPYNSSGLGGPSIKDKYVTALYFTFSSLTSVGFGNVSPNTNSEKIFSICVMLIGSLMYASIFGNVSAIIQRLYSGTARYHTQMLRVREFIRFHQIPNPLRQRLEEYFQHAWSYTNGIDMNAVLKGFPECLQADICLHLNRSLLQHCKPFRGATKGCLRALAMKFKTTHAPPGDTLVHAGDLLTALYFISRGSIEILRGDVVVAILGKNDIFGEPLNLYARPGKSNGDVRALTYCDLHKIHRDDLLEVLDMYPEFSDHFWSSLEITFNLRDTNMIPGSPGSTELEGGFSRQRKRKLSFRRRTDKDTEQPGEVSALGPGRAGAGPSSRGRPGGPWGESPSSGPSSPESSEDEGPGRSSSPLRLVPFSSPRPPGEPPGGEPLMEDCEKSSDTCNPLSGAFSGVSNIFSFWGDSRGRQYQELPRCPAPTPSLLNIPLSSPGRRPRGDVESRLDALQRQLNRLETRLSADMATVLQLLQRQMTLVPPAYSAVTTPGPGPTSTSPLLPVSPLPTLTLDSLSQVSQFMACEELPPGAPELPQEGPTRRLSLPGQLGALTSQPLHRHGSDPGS
compound,measurement,setting,value
Nc1ccc([N+](=O)[O-])cc1O,Potency,[1],30.6 µM (active)
same,Potency,[2],inactive
same,Potency,[3],40.9 µM (active)
same,Potency,[4],inactive
same,Potency,[5],61.1 µM (active)
same,Potency,[6],6.33 µM (active)
same,Potency,[7],43.5 µM (active)
same,Potency,[8],42.3 µM (active)
same,Potency,[9],inactive
CN1[C@@H]2CC(OC(=O)[C@H](CO)c3ccccc3)C[C@H]1[C@@H]1O[C@@H]12 (stereo partly drawn),Potency,[1],inactive
same,Potency,[3],inactive
same,Potency,[4],inactive
same,Potency,[10],inactive
same,Potency,[5],inactive
same,max activation,[11],6.06% (inactive) and -0.026% (inactive)
same,outcome,[12],inactive
Nc1ccc(O)c([N+](=O)[O-])c1,Potency,[2],inactive
same,Potency,[3],47.1 µM (active)
same,Potency,[4],inactive
same,Potency,[5],19.3 µM (active)
same,Potency,[6],22.2 µM (active)
same,Potency,[7],25 µM (active)
same,Potency,[8],48.5 µM (active)
same,Potency,[9],inactive
CNNCc1ccc(C(=O)NC(C)C)cc1,Potency,[1],inactive
same,Potency,[2],inactive
same,Potency,[3],inactive
same,Potency,[4],inactive
same,max activation,[11],-1.77% (inactive)
same,Potency,[9],inactive
O=c1[nH]cc(F)c(=O)[nH]1,Potency,[1],inactive
same,Potency,[2],inactive
same,Potency,[4],inactive
same,Potency,[10],inactive
same,Potency,[5],31.8 µM (active) and 24.9 µM (active) and inactive
same,Potency,[13],inactive and 34.7 µM (active)
same,Potency,[6],20.8 µM (active) and inactive
same,Potency,[7],inactive
same,Potency,[8],32.9 µM (active) and inactive
same,Potency,[9],inactive
same,Potency,[14],inactive
Cc1ccc(S(=O)(=O)O)cc1,Potency,[1],inactive
same,Potency,[2],inactive
same,Potency,[3],inactive
same,Potency,[4],inactive
same,Potency,[9],inactive
CN[C@H]1CC[C@@H](c2ccc(Cl)c(Cl)c2)c2ccccc21,Potency,[1],29.8 µM (active)
same,Potency,[2],13.3 µM (active)
same,Potency,[3],29.8 µM (active)
same,Potency,[10],29.8 µM (active)
same,max activation,[11],8.99% (inactive)
same,Potency,[13],1.55 µM (active)
same,Potency,[6],3.89 µM (active)
same,Potency,[7],30.9 µM (active)
same,Potency,[8],17.4 µM (active)
COc1ccc(C(Cl)=C(c2ccc(OC)cc2)c2ccc(OC)cc2)cc1,Potency,[1],inactive
same,Potency,[2],inactive
same,Potency,[3],inactive
same,Potency,[4],inactive
same,Potency,[13],inactive
same,Potency,[6],7.93 µM (active) and 12.6 µM (active) and 4.36 µM (active)
same,Potency,[7],8.9 µM (active) and 7.96 µM (active) and 7.76 µM (active)
same,Potency,[8],inactive
same,Potency,[9],inactive
same,Potency,[14],inactive
C1CCC(C(CC2CCCCN2)C2CCCCC2)CC1 (stereo not drawn),Potency,[1],26.6 µM (active)
same,Potency,[2],33.5 µM (active)
same,Potency,[10],29.8 µM (active)
same,Potency,[5],6.68 µM (active)
same,max activation,[11],-20.4% (inactive)
same,Potency,[15],inactive
same,outcome,[12],inactive
same,Potency,[13],1.1 µM (active)
same,Potency,[6],24.5 µM (active)
same,Potency,[7],inactive
same,Potency,[8],inactive
Nc1ccc2c(c1)CN1C(=O)c3ccccc3C1=N2,caspase activation,[2],-14.3% [at 19 µM] (inactive)
same,caspase-3/7 activation,[4],-7.02% [at 19 µM] (inactive)
same,Potency,[5],0.073 µM (active)
same,Potency,[13],6.01 µM (active)
same,Potency,[6],3.01 µM (active)
same,Potency,[7],3.79 µM (active)
same,Potency,[8],0.499 µM (active)
same,"activity change, negative = inhibition",[9],0.308% [at 15.8 µM] (inactive)
CC1(C)O[C@@H]2C[C@H]3[C@@H]4CCC5=CC(=O)C=C[C@]5(C)[C@@]4(F)[C@@H](O)C[C@]3(C)[C@]2(C(=O)CO)O1,Potency,[1],inactive
same,Potency,[2],inactive
same,Potency,[3],inactive
same,Potency,[4],inactive
same,Potency,[11],12.6 µM (active)
same,Potency,[13],31.9 µM (active) and inactive
same,Potency,[6],inactive
same,Potency,[8],inactive
same,Potency,[9],inactive
CC(C)c1c(C(=O)Nc2ccccc2)c(-c2ccccc2)c(-c2ccc(F)cc2)n1CC[C@@H](O)C[C@@H](O)CC(=O)O,Potency,[1],inactive
same,Potency,[2],26.3 µM (active)
same,Potency,[4],inactive
CC/C(=C(\c1ccccc1)c1ccc(OCCN(C)C)cc1)c1ccccc1,Potency,[1],25.1 µM (active) [middle of 5 runs]
same,Potency,[2],27.5 µM (active) and 54.4 µM (active) and 61.1 µM (active)
same,Potency,[3],54.4 µM (active) [middle of 4 runs]
same,Potency,[4],24.5 µM (active) and inactive
same,max activation,[11],-0.827% (inactive)
C1=CC2C3C=CC(C3)C2C1 (stereo not drawn),Potency,[1],inactive
same,Potency,[2],inactive
same,Potency,[3],inactive
same,Potency,[4],inactive
same,Potency,[13],6.99 µM (active)
same,Potency,[6],inactive
same,Potency,[8],57 µM (active)
same,Potency,[9],inactive
same,Potency,[14],inactive
O=C1NC(=O)C(c2ccccc2)(c2ccccc2)N1,Potency,[1],inactive
same,Potency,[2],inactive
same,Potency,[3],inactive
same,Potency,[4],inactive
same,Potency,[9],inactive
COc1ccc(CN(CCN(C)C)c2ccccn2)cc1,Potency,[1],inactive
same,Potency,[2],inactive
same,Potency,[3],inactive
same,Potency,[4],inactive
same,Potency,[5],inactive
same,Potency,[6],9.94 µM (active) and 32.8 µM (active) and 21.9 µM (active)
same,Potency,[7],inactive
same,Potency,[8],inactive
same,Potency,[9],21.7 µM (active) and 20.1 µM (active)
same,Potency,[14],inactive
Oc1ccccc1,Potency,[1],inactive
same,Potency,[2],inactive
same,Potency,[3],inactive
same,Potency,[4],inactive
same,Potency,[9],inactive
COc1cccc(O)c1O,Potency,[2],inactive
same,Potency,[3],63.5 µM (active)
same,Potency,[4],inactive
same,Potency,[5],25.3 µM (active)
same,Potency,[6],58.6 µM (active)
same,Potency,[7],inactive
same,Potency,[9],inactive
same,Potency,[14],inactive
